Consider five molecules from PubChem BioAssay (EPA / NIEHS).

In general, AC50 refers to the concentration giving half of the maximal activity seen.

The source made the active and inactive calls. Rule for the calls: active = hit-call score of the fitted dose curve at least 0.9, where 1 is the maximum; inactive = score below 0.9.

Read-out in assay [1]: Tissue Factor, F3 (gene 2152)
Description: BSK_CASM3C_TissueFactor: BioMAP Diversity Plus: CASM3C Assay for Tissue Factor Biomarker Activity (AID 2283052).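 Note: cell surface tissue factor protein level read by ELISA.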 The following applies: primary human coronary artery smooth muscle cells; actives raise or lower the signal.

Read-out in assay [2]: Interferon-gamma inducible Protein 10 (IP10), CXCL10 (gene 3627)
Nature of the assay: BSK_hDFCGF_IP10: BioMAP Diversity Plus: hDFCGF Assay for Interferon-gamma inducible Protein 10 (IP10) Biomarker Activity (AID 2283053). The following applies: primary human foreskin fibroblasts; actives raise or lower the signal. A digest of the protocol:
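Cells: human dermal foreskin fibroblasts. Exposure: 24 h post-dosing. Detection: IP-10 ELISA, with values expressed against DMSO controls and fitted in both directions.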

Read-out in assay [3]: Urokinase-type plasminogen activator receptor (uPAR), PLAUR (gene 5329)
Description: BSK_CASM3C_uPAR: BioMAP Diversity Plus: CASM3C Assay for Urokinase-type plasminogen activator receptor (uPAR) Biomarker Activity (AID 2283054).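 Note: cell-surface uPAR protein level quantified by ELISA.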 The following applies: primary human coronary artery smooth muscle cells; actives raise or lower the signal.

Read-out in assay [4]: Vascular cell adhesion molecule 1 (VCAM1), VCAM1 (gene 7412)
Nature of the assay: BSK_CASM3C_VCAM1: BioMAP Diversity Plus: CASM3C Assay for Vascular cell adhesion molecule 1 (VCAM1) Biomarker Activity (AID 2283055).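 Note: VCAM-1 protein level quantified by ELISA on the cells.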 The conditions noted are these: primary human coronary artery smooth muscle cells; actives raise or lower the signal.

Read-out in assay [5]: Collagen III, COL3A1 (gene 1281)
Nature of the assay: BSK_hDFCGF_CollagenIII: BioMAP Diversity Plus: hDFCGF Assay for Collagen III Biomarker Activity (AID 2283056). The following applies: primary human foreskin fibroblasts; actives raise or lower the signal. A digest of the protocol: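 ELISA read-out of collagen III from human skin fibroblast cultures sampled 24 h post-dosing. Values were derived by bidirectional fitting relative to the DMSO vehicle control.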

Read-out in assay [6]: Epidermal growth factor receptor (EGFR), EGFR (gene 1956)
Description: BSK_hDFCGF_EGFR: BioMAP Diversity Plus: hDFCGF Assay for Epidermal growth factor receptor (EGFR) Biomarker Activity (AID 2283057). The following applies: primary human foreskin fibroblasts; actives raise or lower the signal. A digest of the protocol:
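Dosing human primary skin fibroblasts, then measuring surface EGFR by ELISA at 24 h, gives the endpoint; gains and losses relative to DMSO were fitted in both directions.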

Read-out in assay [7]: Interleukin-8 (IL8), CXCL8 (gene 3576)
Nature of the assay: BSK_hDFCGF_IL8: BioMAP Diversity Plus: hDFCGF Assay for Interleukin-8 (IL8) Biomarker Activity (AID 2283058). The following applies: primary human foreskin fibroblasts; actives raise or lower the signal. A digest of the protocol: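 Cells used are human skin primary fibroblasts. Chemical is added, cultures run 24 h, then IL-8 is quantified by ELISA, and gain or loss versus DMSO control is fitted in both directions.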

Assay [8] in a line: BSK_hDFCGF_Proliferation: Cell Proliferation Assessment in the BioMAP Diversity Plus: hDFCGF Assay (AID 2283059).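 Note: curves fitted for both rise and fall of signal versus DMSO baseline.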 The following applies: primary human foreskin fibroblasts. The gist of the method:
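Sub-confluent human foreskin fibroblast cultures receive test chemical […]. Relative cell number is quantified by sulforhodamine B staining (0.1%, after 10% TCA fixation) at 560 nm, with bidirectional fitting referenced to DMSO.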

Read-out in assay [9]: Macrophage colony-stimulating factor (MCSF), CSF1 (gene 1435)
Description: BSK_hDFCGF_MCSF: BioMAP Diversity Plus: hDFCGF Assay for Macrophage colony-stimulating factor (MCSF) Biomarker Activity (AID 2283060). The conditions noted are these: primary human foreskin fibroblasts; actives raise or lower the signal. A digest of the protocol:
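Primary human foreskin fibroblasts dosed with chemical; 24 h later, M-CSF quantified by ELISA; curves fitted in both directions vs DMSO negative control.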

Assay [10] can be described thus: BSK_hDFCGF_SRB: Viability Assessment in the BioMAP Diversity Plus: hDFCGF Assay (AID 2283061).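 Note: cells exposed to compound for 24 h before the read.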 The conditions noted are these: primary human foreskin fibroblasts. The gist of the method:
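Readout is SRB absorbance at 560 nm, reflecting total protein in parallel cultures of human foreskin fibroblasts harvested 24 h after chemical dosing. Activity was fitted bidirectionally relative to DMSO.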

Read-out in assay [11]: TIMP metallopeptidase inhibitor 1 (TIMP1), TIMP1 (gene 7076)
Description: BSK_hDFCGF_TIMP1: BioMAP Diversity Plus: hDFCGF Assay for TIMP metallopeptidase inhibitor 1 (TIMP1) Biomarker Activity (AID 2283062). The conditions noted are these: primary human foreskin fibroblasts; actives raise or lower the signal. A digest of the protocol:
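Human skin fibroblasts (primary), hDFCGF system; compound exposure 24 h; TIMP-1 by ELISA; bidirectional fit vs DMSO negative control; overt cytotoxicity by SRB in parallel wells.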

Read-out in assay [12]: Monokine induced gamma interferon (MIG), CXCL9 (gene 4283)
Nature of the assay: BSK_hDFCGF_MIG: BioMAP Diversity Plus: hDFCGF Assay for Monokine induced gamma interferon (MIG) Biomarker Activity (AID 2283063). The following applies: primary human foreskin fibroblasts; actives raise or lower the signal. The gist of the method:
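Chemicals were added to primary human foreskin fibroblast cultures, which were sampled 24 h later. MIG levels were then quantified by ELISA and responses fitted in both directions relative to DMSO.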

Read-out in assay [13]: Matrix Metallopeptidase 1 (MMP1), MMP1 (gene 4312)
Description: BSK_hDFCGF_MMP1: BioMAP Diversity Plus: hDFCGF Assay for Matrix Metallopeptidase 1 (MMP1) Biomarker Activity (AID 2283064). The conditions noted are these: primary human foreskin fibroblasts; actives raise or lower the signal. The gist of the method:
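ELISA read-out of MMP1 from human foreskin fibroblasts (primary skin cells), 24 h post-dose. Gain or loss of signal was fitted bidirectionally versus DMSO negative control; cytotoxicity was checked by SRB in parallel cultures.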

Read-out in assay [14]: Vascular cell adhesion molecule 1 (VCAM1), VCAM1 (gene 7412)
Description: BSK_hDFCGF_VCAM1: BioMAP Diversity Plus: hDFCGF Assay for Vascular cell adhesion molecule 1 (VCAM1) Biomarker Activity (AID 2283065).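 For AC50: VCAM-1 protein level quantified by ELISA after 24 h chemical exposure.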 The following applies: primary human foreskin fibroblasts; actives raise or lower the signal. The gist of the method:
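Human foreskin fibroblast primary cells, chemical exposure 24 h; VCAM-1 by ELISA; bidirectional fit, DMSO = negative control/baseline.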

Read-out in assay [15]: Plasminogen activator inhibitor-1 (PAI1), SERPINE1 (gene 5054)
Description: BSK_hDFCGF_PAI1: BioMAP Diversity Plus: hDFCGF Assay for Plasminogen activator inhibitor-1 (PAI1) Biomarker Activity (AID 2283066). The conditions noted are these: primary human foreskin fibroblasts; actives raise or lower the signal. The gist of the method: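 Fibroblasts from human foreskin were treated with test chemical. After 24 h, PAI-1 was measured by ELISA. Activity was fitted in both directions relative to DMSO.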

Read-out in assay [16]: Intercellular Adhesion Molecule 1 (ICAM1), ICAM1 (gene 3383)
Description: BSK_KF3CT_ICAM1: BioMAP Diversity Plus: KF3CT Assay for Intercellular Adhesion Molecule 1 (ICAM1) Biomarker Activity (AID 2283067). The following applies: primary human keratinocytes with fibroblasts; actives raise or lower the signal. A digest of the protocol:
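ICAM-1 levels are measured by ELISA 24 h after dosing a primary human co-culture of keratinocytes and foreskin fibroblasts. Activity in either direction is fitted relative to DMSO vehicle.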

Read-out in assay [17]: Interferon-gamma inducible Protein 10 (IP10), CXCL10 (gene 3627)
Description: BSK_KF3CT_IP10: BioMAP Diversity Plus: KF3CT Assay for Interferon-gamma inducible Protein 10 (IP10) Biomarker Activity (AID 2283068). The conditions noted are these: primary human keratinocytes with fibroblasts; actives raise or lower the signal. A digest of the protocol: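 ELISA read-out of IP-10 after 24 h chemical dosing of human skin primary co-culture (keratinocytes, foreskin fibroblasts). Gain or loss of signal relative to DMSO, bidirectional curve fit.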

Assay [18] is described as follows: BSK_KF3CT_SRB: Viability Assessment in the BioMAP Diversity Plus: KF3CT Assay (AID 2283069).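 Note: total protein by sulforhodamine B staining as a cytotoxicity measure; read 24 h after compound addition; fitted for both signal gain and loss against DMSO baseline.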 The conditions noted are these: primary human keratinocytes with fibroblasts. The gist of the method: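 SRB read-out at 560 nm (0.1% stain, TCA-fixed cells) gauges overt cytotoxicity in a human skin keratinocyte–fibroblast co-culture 24 h post-dosing. Signal change was fitted bidirectionally relative to DMSO control.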

Read-out in assay [19]: Interleukin-1 alpha (IL1a), IL1A (gene 3552)
Nature of the assay: BSK_KF3CT_IL1a: BioMAP Diversity Plus: KF3CT Assay for Interleukin-1 alpha (IL1a) Biomarker Activity (AID 2283070). The conditions noted are these: primary human keratinocytes with fibroblasts; actives raise or lower the signal. The gist of the method: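 Primary skin co-culture (keratinocytes, foreskin fibroblasts), 24 h exposure; ELISA for IL-1a; bidirectional curve fit vs DMSO.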

Read-out in assay [20]: TIMP metallopeptidase inhibitor 2 (TIMP2), TIMP2 (gene 7077)
Description: BSK_KF3CT_TIMP2: BioMAP Diversity Plus: KF3CT Assay for TIMP metallopeptidase inhibitor 2 (TIMP2) Biomarker Activity (AID 2283071). The following applies: primary human keratinocytes with fibroblasts; actives raise or lower the signal. The gist of the method: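 Chemicals were dosed onto human skin primary co-cultures of keratinocytes and foreskin fibroblasts, and TIMP-2 was measured by ELISA after 24 hours. Activity in either direction was fitted relative to DMSO.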

`C#CCN1C(=O)COc2cc(F)c(N3C(=O)C4=C(CCCC4)C3=O)cc21`: the result in assay [1], in assay [2], in assay [3], in assay [4], in assay [5] and in assay [6] was inactive. In addition, the result in assay [7], in [8], in assay [9], in assay [10], in assay [11] and in assay [12] was inactive. Also, the outcome in assay [13], in [14], in [15], in [16], in assay [17] and in assay [18] was inactive. For the same molecule, the result in assay [19] and in [20] was inactive.

Take `O=C1c2ccccc2C(=O)N1SC(Cl)(Cl)Cl`: the result in assay [1], in assay [5], in assay [6], in [7], in [11] and in assay [13] was inactive. The result in assay [14], in [15], in assay [16], in [18], in assay [19] and in [20] was inactive. Also, the AC50 is 20 µM (active) in assay [2]; 33.8 µM (active) in assay [3]; 29.7 µM (active) in [8]; 26 µM (active) in assay [9]; 33.1 µM (active) in assay [10]; 18.3 µM (active) in [12]. Also, the AC50 in [17] was 26.8 µM (active).

For the molecule `COC(=O)c1ccccc1CS(=O)(=O)NC(=O)Nc1nc(OC)cc(OC)n1`, the outcome in assay [1], in assay [2], in assay [3], in assay [4], in assay [5] and in [6] was inactive. Moreover, the result in assay [7], in assay [8], in assay [9], in assay [10], in assay [11] and in [12] was inactive. In addition, the result in assay [13], in assay [14], in assay [15], in assay [16], in [17] and in assay [18] was inactive. The result in assay [19] and in assay [20] was inactive.

As for `Cc1cc(C)nc(NC(=O)NS(=O)(=O)c2ccccc2C(=O)OC2COC2)n1`, the outcome in assay [1], in [2], in [3], in assay [4], in assay [5] and in assay [6] was inactive. Also, the outcome in [7], in assay [8], in assay [9], in assay [10], in assay [11] and in assay [12] was inactive. For the same molecule, the result in assay [13], in assay [14], in assay [15], in assay [16], in [17] and in assay [18] was inactive. Moreover, the result in assay [19] and in [20] was inactive.

For `CC(C)N(C(=O)COc1nnc(C(F)(F)F)s1)c1ccc(F)cc1`, the result in assay [1], in [3], in assay [4], in [5], in assay [6] and in assay [7] was inactive. For the same molecule, the result in assay [10], in assay [11], in assay [12], in [15], in assay [16] and in assay [18] was inactive. In addition, the result in [19] and in assay [20] was inactive. For the same molecule, the concentration at half-maximal activity (AC50) was 22.9 µM (active) in assay [2]; 15.9 µM (active) in [8]; 28.9 µM (active) in [9]; 17.7 µM (active) in assay [13]; 8.54 µM (active) in [14]; 30.8 µM (active) in assay [17].
